Experiment in all cases: DAPPL (digital affinity profiling via proximity ligation, sequencing); 10 mM Tris-HCl pH 7.5, 50 mM NaCl, 1 mM DTT, 4% glycerol, room temperature, 30 min; GST-TFs on glutathione beads, 16-mer random dsDNA library, 0.1% formaldehyde crosslink after washing; high values mean tight binding
Holding throughout (details): protein: recombinant; tags: N-terminal GST; dsDNA, one strand shown

The target of experiment [1] is T1, FLI1 (Homo sapiens, UniProt Q01543 1-452).
T1 sequence: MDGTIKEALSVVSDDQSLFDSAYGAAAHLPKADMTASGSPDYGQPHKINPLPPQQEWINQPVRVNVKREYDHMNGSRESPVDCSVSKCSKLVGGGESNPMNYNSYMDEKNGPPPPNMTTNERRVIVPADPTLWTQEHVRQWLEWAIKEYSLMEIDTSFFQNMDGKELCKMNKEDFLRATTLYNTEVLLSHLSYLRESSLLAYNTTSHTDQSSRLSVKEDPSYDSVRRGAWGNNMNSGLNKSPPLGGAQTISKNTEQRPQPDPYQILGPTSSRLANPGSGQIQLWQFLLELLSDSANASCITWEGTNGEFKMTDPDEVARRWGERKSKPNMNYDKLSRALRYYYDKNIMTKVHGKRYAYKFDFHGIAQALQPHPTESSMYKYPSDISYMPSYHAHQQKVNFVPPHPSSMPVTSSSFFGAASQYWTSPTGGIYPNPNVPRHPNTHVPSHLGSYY
An outline of the steps:
(§1)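 A tag-only sample was pooled with DNA-barcoded human transcription factors that had been expressed in yeast as GST fusions and captured on glutathione beads. The pools were incubated for 30 min at room temperature with 200 nmole of a random double-stranded 16-mer DNA library in Tris/NaCl/DTT/glycerol buffer, then washed, crosslinked with 0.1% formaldehyde, proximity-ligated (BsaI/T4 ligase, 1 h, 37 °C), PCR-amplified and sequenced on an Illumina NextSeq500. Binding signal is each hexamer's read frequency for a factor divided by its frequency for the tag-only sample.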

In experiment [2] the target is T2, ELK1 (Homo sapiens, UniProt P19419 1-428).
T2 sequence: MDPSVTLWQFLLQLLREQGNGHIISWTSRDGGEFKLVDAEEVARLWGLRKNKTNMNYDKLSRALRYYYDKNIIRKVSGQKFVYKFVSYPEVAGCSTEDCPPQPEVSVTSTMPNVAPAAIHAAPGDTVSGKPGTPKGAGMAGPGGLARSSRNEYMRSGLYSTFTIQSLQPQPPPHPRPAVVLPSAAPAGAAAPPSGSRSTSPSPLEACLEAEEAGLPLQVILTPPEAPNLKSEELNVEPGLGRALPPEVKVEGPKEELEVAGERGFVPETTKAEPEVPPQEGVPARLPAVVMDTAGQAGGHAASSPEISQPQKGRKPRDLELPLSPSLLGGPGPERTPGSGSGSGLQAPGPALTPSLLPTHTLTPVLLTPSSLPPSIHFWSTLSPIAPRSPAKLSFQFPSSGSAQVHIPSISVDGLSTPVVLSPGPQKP
In outline:
as §1

The target in experiment [3] is T3, GABPA (Homo sapiens, UniProt Q06546 1-454).
T3 sequence: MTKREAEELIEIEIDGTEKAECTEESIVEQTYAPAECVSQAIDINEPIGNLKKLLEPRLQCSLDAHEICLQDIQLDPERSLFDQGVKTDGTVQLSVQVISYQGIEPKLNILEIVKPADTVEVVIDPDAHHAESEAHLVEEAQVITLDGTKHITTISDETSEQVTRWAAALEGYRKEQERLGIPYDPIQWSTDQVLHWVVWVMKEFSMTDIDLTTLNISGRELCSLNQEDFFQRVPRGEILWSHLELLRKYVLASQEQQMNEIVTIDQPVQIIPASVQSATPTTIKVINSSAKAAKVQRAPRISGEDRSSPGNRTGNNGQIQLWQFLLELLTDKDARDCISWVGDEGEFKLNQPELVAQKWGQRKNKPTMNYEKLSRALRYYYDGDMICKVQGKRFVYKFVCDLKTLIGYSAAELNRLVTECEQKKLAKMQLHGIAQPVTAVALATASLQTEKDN
An outline of the steps:
as §1

Experiment [4] concerns the target T4, ERG (Homo sapiens, UniProt P11308 1-479).
T4 sequence: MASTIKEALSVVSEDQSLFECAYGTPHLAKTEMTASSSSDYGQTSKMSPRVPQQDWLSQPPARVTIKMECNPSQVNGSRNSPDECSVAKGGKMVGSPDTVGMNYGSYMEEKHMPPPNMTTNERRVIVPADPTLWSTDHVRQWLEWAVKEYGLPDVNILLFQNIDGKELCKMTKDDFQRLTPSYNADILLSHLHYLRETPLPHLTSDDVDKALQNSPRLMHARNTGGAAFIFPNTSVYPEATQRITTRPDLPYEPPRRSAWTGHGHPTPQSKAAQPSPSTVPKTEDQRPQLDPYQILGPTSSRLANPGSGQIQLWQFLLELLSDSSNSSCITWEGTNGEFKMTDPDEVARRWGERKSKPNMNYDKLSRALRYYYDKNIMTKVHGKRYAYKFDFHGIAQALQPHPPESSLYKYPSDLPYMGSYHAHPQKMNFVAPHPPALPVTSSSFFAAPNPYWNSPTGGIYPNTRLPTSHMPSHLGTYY
In outline:
as §1

Experiment [5] concerns the target ELF1 (Homo sapiens, UniProt P32519 1-619). An outline of the steps:
as §1

Experiment [6] deals with T5, EHF (Homo sapiens, UniProt Q9NZC4 1-300).
T5 sequence: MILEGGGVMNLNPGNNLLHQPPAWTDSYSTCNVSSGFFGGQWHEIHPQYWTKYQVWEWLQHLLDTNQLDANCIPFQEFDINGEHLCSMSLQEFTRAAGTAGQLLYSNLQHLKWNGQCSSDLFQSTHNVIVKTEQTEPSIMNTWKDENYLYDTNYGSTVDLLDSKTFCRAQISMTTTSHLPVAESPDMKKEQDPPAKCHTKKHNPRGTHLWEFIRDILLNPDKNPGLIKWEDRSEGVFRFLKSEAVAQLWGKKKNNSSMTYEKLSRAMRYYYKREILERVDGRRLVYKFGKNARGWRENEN
In outline:
as §1

Experiment [7] addresses SPI1 (Homo sapiens, UniProt P17947 1-270). In outline: as §1
Experiment [8] deals with SPIB (Homo sapiens, UniProt Q01892 1-262). An outline of the steps: as §1
In experiment [9] the target is T6, ELK3 (Homo sapiens, UniProt P41970 1-407).
T6 sequence: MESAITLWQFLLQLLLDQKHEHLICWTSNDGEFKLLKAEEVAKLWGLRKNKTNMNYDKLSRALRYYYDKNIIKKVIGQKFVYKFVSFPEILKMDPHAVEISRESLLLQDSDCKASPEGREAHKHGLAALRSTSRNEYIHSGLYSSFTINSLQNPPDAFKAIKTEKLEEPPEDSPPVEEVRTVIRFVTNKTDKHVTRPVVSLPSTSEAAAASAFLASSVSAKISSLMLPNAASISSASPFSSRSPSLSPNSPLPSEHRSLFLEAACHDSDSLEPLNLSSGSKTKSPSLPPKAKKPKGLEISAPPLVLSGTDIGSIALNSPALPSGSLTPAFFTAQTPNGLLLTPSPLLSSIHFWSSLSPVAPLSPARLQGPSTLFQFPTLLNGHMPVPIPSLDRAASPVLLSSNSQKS
In outline: as §1

ELF1, sequence (P32519 whole entry): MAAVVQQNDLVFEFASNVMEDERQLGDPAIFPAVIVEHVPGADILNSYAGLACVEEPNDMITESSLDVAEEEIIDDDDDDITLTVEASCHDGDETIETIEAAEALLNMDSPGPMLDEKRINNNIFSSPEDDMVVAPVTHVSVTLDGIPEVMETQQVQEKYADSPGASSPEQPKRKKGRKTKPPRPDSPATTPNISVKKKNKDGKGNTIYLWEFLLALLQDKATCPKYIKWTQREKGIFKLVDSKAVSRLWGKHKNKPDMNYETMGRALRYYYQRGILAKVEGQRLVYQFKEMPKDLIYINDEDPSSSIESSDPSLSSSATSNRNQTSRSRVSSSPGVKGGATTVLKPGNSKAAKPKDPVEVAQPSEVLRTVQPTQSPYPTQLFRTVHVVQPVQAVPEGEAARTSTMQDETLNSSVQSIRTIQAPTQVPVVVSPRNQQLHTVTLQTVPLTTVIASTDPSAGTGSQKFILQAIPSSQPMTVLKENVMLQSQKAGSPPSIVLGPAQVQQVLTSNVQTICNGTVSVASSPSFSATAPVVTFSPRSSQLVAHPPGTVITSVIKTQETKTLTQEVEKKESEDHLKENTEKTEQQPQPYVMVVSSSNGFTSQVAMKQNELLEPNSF
SPIB, sequence (Q01892 whole entry): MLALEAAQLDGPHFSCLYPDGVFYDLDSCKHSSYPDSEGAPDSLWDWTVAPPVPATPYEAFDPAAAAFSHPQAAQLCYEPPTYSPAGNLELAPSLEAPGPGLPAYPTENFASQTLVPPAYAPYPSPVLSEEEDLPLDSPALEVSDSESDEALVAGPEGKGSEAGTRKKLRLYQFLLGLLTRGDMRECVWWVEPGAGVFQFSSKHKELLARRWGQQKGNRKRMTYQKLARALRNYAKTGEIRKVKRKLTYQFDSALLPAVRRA

For AATATA, the binding signal is 1.28 fold enrichment (6-mer frequency, TF over GST control) in [1]; 1.38 fold enrichment (6-mer frequency, TF over GST control) in experiment [2]; 1.35 fold enrichment (6-mer frequency, TF over GST control) in experiment [3]; 1.33 fold enrichment (6-mer frequency, TF over GST control) in [4]; 1.37 fold enrichment (6-mer frequency, TF over GST control) in [5]; 1.42 fold enrichment (6-mer frequency, TF over GST control) in experiment [6]. In addition, the binding signal is 1.37 fold enrichment (6-mer frequency, TF over GST control) in [7]; 1.28 fold enrichment (6-mer frequency, TF over GST control) in experiment [8]; 1.43 fold enrichment (6-mer frequency, TF over GST control) in experiment [9].

Take AAATGC: the binding signal is 1.17 fold enrichment (6-mer frequency, TF over GST control) in experiment [1]; 1.29 fold enrichment (6-mer frequency, TF over GST control) in experiment [2]; 1.25 fold enrichment (6-mer frequency, TF over GST control) in experiment [3]; 1.3 fold enrichment (6-mer frequency, TF over GST control) in experiment [4]; 1.25 fold enrichment (6-mer frequency, TF over GST control) in experiment [5]; 1.25 fold enrichment (6-mer frequency, TF over GST control) in experiment [6]. The binding signal was 1.48 fold enrichment (6-mer frequency, TF over GST control) in experiment [7]; 1.18 fold enrichment (6-mer frequency, TF over GST control) in experiment [8]; 1.18 fold enrichment (6-mer frequency, TF over GST control) in experiment [9].

ACCTGA: the binding signal in [1] is 1.06 fold enrichment (6-mer frequency, TF over GST control); in [2], 1.12 fold enrichment (6-mer frequency, TF over GST control); in experiment [3], 1.03 fold enrichment (6-mer frequency, TF over GST control); in experiment [4], 1.12 fold enrichment (6-mer frequency, TF over GST control); in [5] it was 1.14 fold enrichment (6-mer frequency, TF over GST control); in experiment [6], 1.09 fold enrichment (6-mer frequency, TF over GST control). For the same sequence, the binding signal in experiment [7] was 1.01 fold enrichment (6-mer frequency, TF over GST control); in [8] it was 1.1 fold enrichment (6-mer frequency, TF over GST control); in [9] it was 1.07 fold enrichment (6-mer frequency, TF over GST control).

Turning to ATCGCT, the binding signal was 1.09 fold enrichment (6-mer frequency, TF over GST control) in experiment [1]; 1.09 fold enrichment (6-mer frequency, TF over GST control) in experiment [2]; 1.09 fold enrichment (6-mer frequency, TF over GST control) in experiment [3]; 1.01 fold enrichment (6-mer frequency, TF over GST control) in experiment [4]; 1.04 fold enrichment (6-mer frequency, TF over GST control) in experiment [5]; 1.08 fold enrichment (6-mer frequency, TF over GST control) in [6]. In addition, the binding signal in experiment [7] is 1.02 fold enrichment (6-mer frequency, TF over GST control); in experiment [8], 1.14 fold enrichment (6-mer frequency, TF over GST control); in experiment [9] it was 1.1 fold enrichment (6-mer frequency, TF over GST control).

Regarding TCTCAA, the binding signal was 1.38 fold enrichment (6-mer frequency, TF over GST control) in experiment [1]; 1.27 fold enrichment (6-mer frequency, TF over GST control) in experiment [2]; 1.27 fold enrichment (6-mer frequency, TF over GST control) in experiment [3]; 1.28 fold enrichment (6-mer frequency, TF over GST control) in experiment [4]; 1.26 fold enrichment (6-mer frequency, TF over GST control) in experiment [5]; 1.19 fold enrichment (6-mer frequency, TF over GST control) in [6]. Further, the binding signal is 1.22 fold enrichment (6-mer frequency, TF over GST control) in [7]; 1.33 fold enrichment (6-mer frequency, TF over GST control) in experiment [8]; 1.43 fold enrichment (6-mer frequency, TF over GST control) in experiment [9].

For the sequence TGCGGA, the binding signal is 1.35 fold enrichment (6-mer frequency, TF over GST control) in experiment [1]; 1.27 fold enrichment (6-mer frequency, TF over GST control) in experiment [2]; 1.2 fold enrichment (6-mer frequency, TF over GST control) in experiment [3]; 1.37 fold enrichment (6-mer frequency, TF over GST control) in [4]; 1.32 fold enrichment (6-mer frequency, TF over GST control) in [5]; 1.37 fold enrichment (6-mer frequency, TF over GST control) in experiment [6]. Also, the binding signal in experiment [7] is 1.85 fold enrichment (6-mer frequency, TF over GST control); in experiment [8], 1.29 fold enrichment (6-mer frequency, TF over GST control); in experiment [9], 1.23 fold enrichment (6-mer frequency, TF over GST control).

Regarding CTATCC, the binding signal in [1] was 1.45 fold enrichment (6-mer frequency, TF over GST control); in [2], 1.4 fold enrichment (6-mer frequency, TF over GST control); in experiment [3] it was 1.29 fold enrichment (6-mer frequency, TF over GST control); in [4] it was 1.34 fold enrichment (6-mer frequency, TF over GST control); in [5], 1.38 fold enrichment (6-mer frequency, TF over GST control); in experiment [6], 1.29 fold enrichment (6-mer frequency, TF over GST control). Moreover, the binding signal is 1.28 fold enrichment (6-mer frequency, TF over GST control) in [7]; 1.4 fold enrichment (6-mer frequency, TF over GST control) in experiment [8]; 1.48 fold enrichment (6-mer frequency, TF over GST control) in experiment [9].

Take CTGTGC: the binding signal in experiment [1] was 1.09 fold enrichment (6-mer frequency, TF over GST control); in [2] it was 1.18 fold enrichment (6-mer frequency, TF over GST control); in experiment [3], 1.12 fold enrichment (6-mer frequency, TF over GST control); in experiment [4], 1.11 fold enrichment (6-mer frequency, TF over GST control); in experiment [5], 1.14 fold enrichment (6-mer frequency, TF over GST control); in [6], 1.02 fold enrichment (6-mer frequency, TF over GST control). Also, the binding signal is 1.02 fold enrichment (6-mer frequency, TF over GST control) in experiment [7]; 1.13 fold enrichment (6-mer frequency, TF over GST control) in experiment [8]; 1.09 fold enrichment (6-mer frequency, TF over GST control) in experiment [9].

Values taken from PMC7862700, “An all-to-all approach to the identification of sequence-specific readers for epigenetic DNA modifications on cytosine”.
